Laboratory results taken from PubChem BioAssay (NCI).
This is part of a sample that, as a whole, favours compounds with a hit. Of some 79,000 tested, about 15% had one in any assay. Active and inactive are the calls of the source. Rule as the data show it: active = growth inhibition above about 70%; inactive = the rest.

Assays:
[1] = NCI Yeast Anticancer Drug Screen. Data for the rad50 strain (AID 155);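 also: 0% = growth of vehicle-only cultures of the same strain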; details: S. cerevisiae rad50 strain growth inhibition; at 50.0 µM; hits give high values
Method in brief: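 A DNA repair-deficient yeast mutant serves as the test organism; compound-induced growth inhibition is calculated against vehicle-treated cells.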

[2] = NCI Yeast Anticancer Drug Screen. Data for the mec2-1 strain (AID 157); details: S. cerevisiae mec2-1 strain, at 50.0 µM, hits give high values
Method in brief: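 Cells of the genetically defined mec2-1 yeast strain are incubated with test compound. Inhibition of growth is calculated against vehicle-treated controls.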

[3] = NCI Yeast Anticancer Drug Screen. Data for the sgs1 mgt1 strain (AID 161);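 also: 0% = growth of cultures given vehicle only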; details: S. cerevisiae sgs1 mgt1 strain, at 50.0 µM, hits give high values
Method in brief: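 Read-out: growth inhibition vs vehicle controls. Cells: mutant yeast strain deficient in DNA damage repair.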

[4] = NCI Yeast Anticancer Drug Screen. Data for the cln2 rad14 strain (AID 165);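 also: 0% = growth equal to vehicle treated cultures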; details: S. cerevisiae cln2 rad14 strain, at 50.0 µM, hits give high values
Method in brief: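 The screen exposed genetically defined yeast (cln2 rad14) to test compounds and scored growth inhibition relative to vehicle-treated controls.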

[5] = NCI Yeast Anticancer Drug Screen. Data for the bub3 strain (AID 167); details: S. cerevisiae bub3 mutant strain, at 50.0 µM, hits give high values
Method in brief: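 Inhibition values come from growth of compound-treated mutant yeast normalised to vehicle-treated controls.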

[6] = NCI Yeast Anticancer Drug Screen. Data for the mlh1 rad18 strain (AID 175); details: S. cerevisiae mlh1 rad18 strain growth inhibition; at 50.0 µM; hits give high values
Method in brief: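 Compound-treated yeast growth, normalised to vehicle controls. Strain bears defined DNA repair mutations.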

Measured: growth inhibition

Cc1ccc(N=Nc2ccc(O)c(CN(C)C)c2)cc1C
inactive: [1] -26.4% | [2] -29.5% | [3] 48.5% | [4] -11% | [5] 49% | [6] 36.2%

c1c[nH]c(C2=NCCCCC2)c1
inactive: [1] 1.85% | [2] -6.95% | [3] 2.2% | [4] -3% | [5] -5.2% | [6] -29.1%

COC1OC(COC(c2ccccc2)(c2ccccc2)c2ccccc2)C2OC12 (stereo not given)
inactive: [1] 44.1% | [2] 5.15% | [3] 22.6% | [4] 11% | [5] 1.3% | [6] 19.7%

COc1ccc2c(c1)OC(c1cccnc1)C(c1ccccc1)C2=O (stereo not given)
inactive: [1] -5.45% | [2] -27.9% | [3] 17.9% | [4] 15.4% | [5] 16.1% | [6] -0.05%

Cc1ccc(OCC2OC(n3cnc4c(Cl)nc(N)nc43)CC2Oc2ccc(C)cc2)cc1 (stereo not given)
inactive: [1] 2.3% | [2] -11% | [3] 13.4% | [4] 14.6% | [5] 2.4% | [6] -13.2%

CCOC(=O)CCC(NC(=O)c1ccc(Nc2nc3ccccc3nc2C(=O)OCC)cc1)C(=O)OCC (stereo not given)
inactive: [1] 11.8% | [2] 2.55% | [3] 9.1% | [4] 15.4% | [5] 25.8% | [6] 19.1%

CCOC(=O)C(O)(NC(C)=O)C(F)(F)F (stereo not given)
inactive: [1] 27.9% | [2] -3.9% | [3] -0.8% | [4] 17.4% | [5] 0.2% | [6] -47.4%

COc1ccccc1NC(=O)Nc1ccccc1
inactive: [1] 1.9% | [2] -4.3% | [3] 3.7% | [4] -23.5% | [5] -4.65% | [6] 0.3%

COCC(=O)C(C(C)=O)C(c1ccc2c(c1)OCO2)C(C(C)=O)C(=O)COC (stereo not given)
inactive: [1] -40.5% | [2] -8.25% | [3] -18.9% | [4] -39.5% | [5] -5.75% | [6] -2.6%

S=c1nc[nH]c2c1ncn2C1OC(COCc2ccccc2)C(OCc2ccccc2)C1OCc1ccccc1 (stereo not given)
inactive: [1] 31.2% | [2] 15.1% | [3] 17.4% | [4] 14.7% | [5] 2.1% | [6] 5.9%

O=[N+]([O-])c1cccc(/C=C/C=C/c2ccc(Cl)c(Cl)c2)c1
inactive: [1] 7.65% | [2] 9.3% | [3] 30.3% | [4] 3.65% | [5] 28.2% | [6] 4.1%

O=C(NC(=S)Nc1ccc(Cl)cc1C(=O)c1ccccc1)c1ccc(Cl)cc1Cl
active: [4] 74.4%
inactive: [1] -32% | [2] 6.9% | [3] -8.45% | [5] -3.05% | [6] -1.15%

CC(=O)OC1c2ccccc2C(=O)C1(OC(C)=O)c1ccccc1 (stereo not given)
inactive: [1] 0.7% | [2] 11.3% | [3] 12.7% | [4] 25.3% | [5] -10.9% | [6] 43.9%

C/C=C\CCCCCCCCCCCCCCCC
inactive: [1] -1.15% | [2] -12.1% | [3] -0.6% | [4] 13.4% | [5] -6.9% | [6] 16.8%

CSc1ccc(C2=CCCCC2)cc1
inactive: [1] -4.35% | [2] -1.7% | [3] 0.05% | [4] -15% | [5] 0.95% | [6] 17.9%

CCCCCCCCCCCC(=O)OCC1OC(n2cc(F)c(=O)[nH]c2=O)C(NC(=O)OCc2ccccc2)C(O)C1O (stereo not given)
inactive: [1] 62.8% | [2] 5.85% | [3] 31.2% | [4] 18.8% | [5] 18.1% | [6] 24.8%

S=C(NCCS)Nc1ccccc1
inactive: [1] -0.6% | [2] -11.4% | [3] -2.15% | [4] -46.6% | [5] 41.8% | [6] 13.3%

O=C(N/N=C/C1CCCCC1)C(=O)N/N=C/C1CCCCC1
inactive: [1] 4.45% | [2] 6.65% | [3] 8.55% | [4] -7.45% | [5] 28.2% | [6] -58.5%

NC1C(=O)Nc2ccccc21 (stereo not given)
inactive: [1] 1.85% | [2] 5.95% | [3] -5.75% | [4] -1.05% | [5] 8.35% | [6] 4.95%

C/C(=N\n1cc(-c2ccccc2)nc1N)c1ccccc1
inactive: [1] -2.8% | [2] 4.2% | [3] 6% | [4] 13.5% | [5] 20.6% | [6] 13.1%

CCN(CC)CCOC(=O)Cc1ccccc1
inactive: [1] -8.9% | [2] -12.7% | [3] 19.9% | [4] 7.65% | [5] 6.5% | [6] 0.9%

COc1ccc(C(Cc2ccccc2Cl)N(CCO)CCO)cc1 (stereo not given)
inactive: [1] -7% | [2] -5.3% | [3] -9.1% | [4] -19.2% | [5] 5.5% | [6] -5.2%

CCOC(=O)C(C)OC(=O)C(C)OC(C)=O (stereo not given)
inactive: [1] 4.7% | [2] 23.8% | [3] 17.1% | [4] 9.4% | [5] 1.5% | [6] -7.7%

COc1ccc(Cc2cc3c(cc2OCC(=O)Nc2ccccn2)OCO3)cc1
inactive: [1] 22.2% | [2] -1.95% | [3] 6.25% | [4] 19.3% | [5] -3% | [6] 8.1%

[Mn+2].[Mn+2].c1ccc2c(c1)-c1nc-2nc2[n-]c(nc3nc(nc4[n-]c(n1)c1ccccc41)-c1ccccc1-3)c1cc3c4nc5nc(nc6[n-]c(nc7nc(nc([n-]4)c3cc21)-c1ccccc1-7)c1ccccc61)-c1ccccc1-5
inactive: [1] 15.4% | [2] -0.9% | [3] -8.75% | [4] -21.2% | [5] 0.4% | [6] 21.8%

CCOC(=O)CNC(=O)C(Cc1ccccc1)NC(=O)c1ccccc1[N+](=O)[O-] (stereo not given)
inactive: [1] 22.8% | [2] 14.3% | [3] 16% | [4] 15.8% | [5] -1.25% | [6] 15.8%

CCc1cccc(C(C)CC)c1N=C(NC(=O)c1ccccc1C(=O)NC(=Nc1c(CC)cccc1C(C)CC)SC)SC (stereo not given)
inactive: [1] -0.7% | [2] -3.15% | [3] 5.3% | [4] 6.3% | [5] 15.1% | [6] -5.15%

CN(C)c1ccc(SC2OC(CO)C(O)C(O)C2O)cc1 (stereo not given)
inactive: [1] -12.8% | [2] -5.25% | [3] -7.3% | [4] -54.5% | [5] 3.7% | [6] -10%

CC(=O)OCC1OC(n2ncnc2CI)C(OC(C)=O)C(OC(C)=O)C1OC(C)=O (stereo not given)
inactive: [1] 36.5% | [2] 8.35% | [3] 13.6% | [4] 16.9% | [5] 4.15% | [6] 21.5%

CCCCCN(CCCCC)C(=S)[S-].CCCCCN(CCCCC)C(=S)[S-].[Zn]
active: [1] 72.7% | [3] 72.1%
inactive: [2] 53.6% | [4] 46.4% | [5] 42.1% | [6] 60.8%

C=CCCCCCCCCC(=O)NCC1CCCCO1 (stereo not given)
inactive: [1] 2.8% | [2] -0.5% | [3] 67.6% | [4] -1.35% | [5] 10.1% | [6] 58.1%

O=C(COc1cc(Cl)c(Cl)cc1Cl)Nc1c(Cl)cc(Cl)cc1Cl
inactive: [1] 2.5% | [2] 5.8% | [3] -2.75% | [4] -18.6% | [5] -2.15% | [6] 22.7%

Nc1nc(Cl)c2ncn(C3OC(CO)C(O)C3O)c2n1 (stereo not given)
inactive: [1] -8.1% | [2] -3.65% | [3] -1.9% | [4] -34.5% | [5] -5.2% | [6] 1.4%

CC(=O)Nc1cc(NC(C)=O)c(N=O)c(NC(C)=O)n1
inactive: [1] -19.5% | [2] -13.2% | [3] -0.7% | [4] -3.45% | [5] -15.8% | [6] 7.35%

COC(=O)C(=O)c1c(-c2cccnc2)[nH]c2ccccc12
inactive: [1] 7.3% | [2] -7.1% | [3] 1.05% | [4] -9.05% | [5] 13.2% | [6] 4%

Cn1ncc2c(=O)[nH]c(N)nc21
inactive: [1] 6.65% | [2] 31.2% | [3] -19.6% | [4] 1.2% | [5] -3.15% | [6] -5.85%

CN1C(=O)C(=O)C(c2ccccc2)(c2ccccc2)C1=O
inactive: [1] 9.45% | [2] -4.55% | [3] 12.4% | [4] -53.2% | [5] 8.75% | [6] -10.8%

CCCN(CCN(CC)CC)C(=O)N(CC)CC
inactive: [1] -11% | [2] 14.3% | [3] 3.2% | [4] -19.1% | [5] 6.35% | [6] -17.6%

O=[N+]([O-])c1ccc(-c2nnc(C34CC5CC(CC(C5)C3)C4)o2)cc1
inactive: [1] -26.7% | [2] -1.2% | [3] -13.4% | [4] -5.9% | [5] -11.2% | [6] -30.1%

O=S(=O)(/N=C(Cl)/C(Cl)=N/S(=O)(=O)c1ccccc1)c1ccccc1
inactive: [1] 15.3% | [2] -1.65% | [3] 22.7% | [4] -9.9% | [5] -0.1% | [6] 5.3%
